Reference: the supplement of paper PMC10849652
Of roughly 7,900 targets only a part is listed; those with a hit were picked by preference. About 0.6% of all pairs of compound and target were hits. A number with no mark means an inactive call.

Experiments:
Test in all cases: log2 fold change, soluble protein after heating vs DMSO (PISA); higher = thermal stabilisation; K562 cells, 10 uM, 30 min; active = over 0.2 and 3.5 SD of the protein, either way, in both replicates (recomputed)
erlotinib = compound: C#Cc1cccc(Nc2ncnc3cc(OCCOC)c(OCCOC)cc23)c1 [erlotinib]
Procedure, shortened: (§1)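 Soluble protein was quantified by TMTpro 16plex LC-MS/MS after channel sums were equalised. It was obtained as the supernatant after 21,000xg for 90 min from pooled aliquots of K562 cells (2×10^6 cells/mL, 10 μM compound, 30 min) heated for 3 min across 48°C-58°C and extracted in PBS with 0.5% NP-40 at 4°C. Thermal stability values are relative to control samples and come from duplicates. They are given as log2 fold changes.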

[1] = compound: C/C(=N\NC(=O)C1=CC(=CC=C1)S(=O)(=O)N2CCOCC2)/C3=C(C=CC(=C3)Cl)O
Procedure, shortened: as §1

[2] = compound: C1=CC(=C(C=C1Cl)C2=NC3=NC=CN=C3C(=N2)NC4=CC=NC=C4)F
Procedure, shortened: as §1

[3] = compound: C1=CC(=CC=C1C2=NC3=C(N2)C=C(C=C3)C(=O)N)OC4=CC=C(C=C4)Cl
Procedure, shortened: as §1

[4] = compound: C1=CC2=C(C=CC(=C2)/C=C\3/C(=O)NC(=NCC4=CC=CS4)S3)N=C1
Procedure, shortened: as §1

[5] = compound: C1=CC2=NC=CN=C2C=C1/C=C/3\C(=O)NC(=O)S3
Procedure, shortened: as §1

[6] = compound: C1=CC=C(C=C1)C2=NC(=C(N2)C3=CC=NC=C3)C4=CC(=C(C=C4)Cl)O
Procedure, shortened: as §1

[7] = compound: C1=CC=C2C(=C1)C3=NNC4=CC=CC(=C43)C2=O
Procedure, shortened: as §1

[8] = compound: C1CCN(C1)C(=O)NC2=CC=CC(=C2)NC3=NC=C(C(=N3)NCCC4=CN=CN4)Br
Procedure, shortened: as §1

[9] = compound: C1CN(CCC1(CC2=CC=C(C=C2)Cl)N)C3=NC=NC4=C3C=CN4
Procedure, shortened: as §1

IRAK-1-4 Inhibitor I = compound: C1COCCN1CCN2C3=CC=CC=C3N=C2NC(=O)C4=CC(=CC=C4)[N+](=O)[O-] [IRAK-1-4 Inhibitor I]
Procedure, shortened: as §1

ibrutinib = compound: C=CC(=O)N1CCC[C@@H](n2nc(-c3ccc(Oc4ccccc4)cc3)c3c(N)ncnc32)C1 [ibrutinib]
Procedure, shortened: as §1

[10] = compound: CC(=O)c1cnc2ccc(-c3cc(Cl)c(O)c(Cl)c3)nc2c1N[C@H]1CC[C@H](CN(C)C)CC1
Procedure, shortened: as §1

ralimetinib = compound: CC(C)(C)Cn1c(N)nc2ccc(-c3[nH]c(C(C)(C)C)nc3-c3ccc(F)cc3)nc21 [ralimetinib]
Procedure, shortened: as §1

[11] = compound: CC(C)(O)CC(=O)NCCn1ccc2ncnc(Nc3ccc(Oc4cccc(C(F)(F)F)c4)c(Cl)c3)c21
Procedure, shortened: as §1

[12] = compound: CC(C)C1=C2N=C(C=C(N2N=C1)NCC3=CC=CC=C3)NCCCCCCN
Procedure, shortened: as §1

[13] = compound: CC(C)C[C@@H](C=O)NC(=O)[C@H](CC(C)C)NC(=O)[C@H](CC(C)C)NC(=O)OCc1ccccc1
Procedure, shortened: as §1

pinometostat = compound: CC(C)N(C[C@H]1O[C@@H](n2cnc3c(N)ncnc32)[C@H](O)[C@@H]1O)[C@H]1C[C@@H](CCc2nc3cc(C(C)(C)C)ccc3[nH]2)C1 [pinometostat]
Procedure, shortened: as §1

[14] = compound: CC1=C(C2=C(C=C1)C(=O)C3=CC=CC=C3N2CCCN)C
Procedure, shortened: as §1

[15] = compound: CC1=C(C(CC(=O)N1)C2=CC=C(C=C2)C(F)(F)F)C(=O)NC3=C(C=C4C(=C3)C=NN4)F
Procedure, shortened: as §1

Chain of UniProt P02545 (P02545 whole entry, looked up): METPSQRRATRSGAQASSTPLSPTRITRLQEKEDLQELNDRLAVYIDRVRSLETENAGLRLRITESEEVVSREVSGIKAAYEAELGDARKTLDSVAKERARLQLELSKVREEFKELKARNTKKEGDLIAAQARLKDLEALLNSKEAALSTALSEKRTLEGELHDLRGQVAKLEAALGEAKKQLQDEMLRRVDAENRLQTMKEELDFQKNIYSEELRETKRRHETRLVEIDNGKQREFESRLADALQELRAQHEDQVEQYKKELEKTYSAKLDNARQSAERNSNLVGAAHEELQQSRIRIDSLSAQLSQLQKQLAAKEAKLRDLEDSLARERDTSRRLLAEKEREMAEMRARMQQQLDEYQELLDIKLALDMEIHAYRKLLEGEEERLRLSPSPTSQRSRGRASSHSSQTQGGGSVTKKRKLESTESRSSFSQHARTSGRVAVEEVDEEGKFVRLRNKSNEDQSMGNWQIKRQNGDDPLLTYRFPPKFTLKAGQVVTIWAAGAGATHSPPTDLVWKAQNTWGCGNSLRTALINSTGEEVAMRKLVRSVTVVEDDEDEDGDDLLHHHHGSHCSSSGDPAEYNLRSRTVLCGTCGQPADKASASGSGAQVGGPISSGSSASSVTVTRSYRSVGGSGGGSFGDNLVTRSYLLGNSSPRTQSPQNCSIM
Chain of UniProt P52333 (P52333 whole entry, looked up): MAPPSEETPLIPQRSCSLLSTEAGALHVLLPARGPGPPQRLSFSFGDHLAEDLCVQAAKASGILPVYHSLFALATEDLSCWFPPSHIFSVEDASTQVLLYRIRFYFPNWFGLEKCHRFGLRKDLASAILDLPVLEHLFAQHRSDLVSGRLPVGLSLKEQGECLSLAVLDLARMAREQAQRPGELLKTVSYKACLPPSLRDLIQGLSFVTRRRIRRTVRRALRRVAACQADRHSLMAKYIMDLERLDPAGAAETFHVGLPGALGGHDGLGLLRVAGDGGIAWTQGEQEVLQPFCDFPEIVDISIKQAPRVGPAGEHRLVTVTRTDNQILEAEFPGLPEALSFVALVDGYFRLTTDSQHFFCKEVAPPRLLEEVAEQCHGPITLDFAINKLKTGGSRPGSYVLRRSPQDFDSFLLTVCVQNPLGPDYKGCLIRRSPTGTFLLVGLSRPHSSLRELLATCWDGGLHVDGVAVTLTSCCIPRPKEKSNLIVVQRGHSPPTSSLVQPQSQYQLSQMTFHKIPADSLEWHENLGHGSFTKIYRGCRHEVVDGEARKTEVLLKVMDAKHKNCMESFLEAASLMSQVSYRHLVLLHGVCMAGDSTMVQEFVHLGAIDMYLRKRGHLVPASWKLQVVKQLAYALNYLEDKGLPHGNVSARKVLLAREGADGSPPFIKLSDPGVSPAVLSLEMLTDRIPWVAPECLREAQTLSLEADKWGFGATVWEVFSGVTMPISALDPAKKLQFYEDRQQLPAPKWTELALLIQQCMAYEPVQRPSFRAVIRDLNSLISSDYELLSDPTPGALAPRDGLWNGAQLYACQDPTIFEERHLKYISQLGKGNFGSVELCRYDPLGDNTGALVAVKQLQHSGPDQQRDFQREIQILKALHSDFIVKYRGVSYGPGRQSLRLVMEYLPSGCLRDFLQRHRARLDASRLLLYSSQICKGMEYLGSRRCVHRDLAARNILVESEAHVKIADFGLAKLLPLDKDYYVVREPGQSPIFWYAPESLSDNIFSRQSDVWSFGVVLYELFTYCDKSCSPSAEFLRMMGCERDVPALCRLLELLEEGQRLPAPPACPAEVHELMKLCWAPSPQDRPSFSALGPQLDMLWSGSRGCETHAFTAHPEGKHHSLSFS
Chain of UniProt Q8NHS3 (Q8NHS3 whole entry, looked up): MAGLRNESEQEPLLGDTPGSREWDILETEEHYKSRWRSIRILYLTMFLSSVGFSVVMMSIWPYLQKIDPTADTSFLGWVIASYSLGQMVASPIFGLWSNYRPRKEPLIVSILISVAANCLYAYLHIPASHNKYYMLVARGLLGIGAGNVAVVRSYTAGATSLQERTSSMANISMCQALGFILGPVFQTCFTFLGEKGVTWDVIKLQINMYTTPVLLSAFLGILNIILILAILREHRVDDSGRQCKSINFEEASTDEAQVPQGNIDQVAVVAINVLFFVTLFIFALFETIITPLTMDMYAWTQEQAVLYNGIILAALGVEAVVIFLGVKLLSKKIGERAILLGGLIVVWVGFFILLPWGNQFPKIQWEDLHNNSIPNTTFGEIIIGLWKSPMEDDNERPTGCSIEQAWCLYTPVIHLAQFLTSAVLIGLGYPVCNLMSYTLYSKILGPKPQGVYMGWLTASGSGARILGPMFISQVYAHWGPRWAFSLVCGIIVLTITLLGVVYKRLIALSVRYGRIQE
Chain of UniProt O60291 (O60291 whole entry, looked up): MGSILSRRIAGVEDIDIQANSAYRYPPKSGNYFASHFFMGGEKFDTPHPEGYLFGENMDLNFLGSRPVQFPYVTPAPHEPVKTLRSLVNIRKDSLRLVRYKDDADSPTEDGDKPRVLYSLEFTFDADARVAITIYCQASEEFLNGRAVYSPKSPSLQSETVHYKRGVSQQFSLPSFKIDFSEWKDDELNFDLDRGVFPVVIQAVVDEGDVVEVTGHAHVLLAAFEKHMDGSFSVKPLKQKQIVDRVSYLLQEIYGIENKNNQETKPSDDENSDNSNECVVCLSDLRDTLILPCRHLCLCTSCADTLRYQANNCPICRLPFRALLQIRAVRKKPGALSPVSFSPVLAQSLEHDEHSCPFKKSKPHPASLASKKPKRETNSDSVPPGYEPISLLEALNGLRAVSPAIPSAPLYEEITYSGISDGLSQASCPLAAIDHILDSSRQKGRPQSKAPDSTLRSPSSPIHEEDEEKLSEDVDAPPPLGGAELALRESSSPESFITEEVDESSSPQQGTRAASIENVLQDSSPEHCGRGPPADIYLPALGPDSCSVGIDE
Chain of UniProt P55082 (P55082 whole entry, looked up): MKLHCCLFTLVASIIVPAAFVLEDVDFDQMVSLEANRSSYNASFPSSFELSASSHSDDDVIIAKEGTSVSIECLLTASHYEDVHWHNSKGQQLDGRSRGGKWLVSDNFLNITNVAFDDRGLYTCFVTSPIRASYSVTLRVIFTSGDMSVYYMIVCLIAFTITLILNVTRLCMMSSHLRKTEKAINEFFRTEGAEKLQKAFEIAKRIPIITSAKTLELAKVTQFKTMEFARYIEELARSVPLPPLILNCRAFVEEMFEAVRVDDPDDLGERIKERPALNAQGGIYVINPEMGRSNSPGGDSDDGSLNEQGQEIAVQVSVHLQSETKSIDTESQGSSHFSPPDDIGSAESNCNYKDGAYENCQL
Chain of UniProt Q9P244 (Q9P244 whole entry, looked up): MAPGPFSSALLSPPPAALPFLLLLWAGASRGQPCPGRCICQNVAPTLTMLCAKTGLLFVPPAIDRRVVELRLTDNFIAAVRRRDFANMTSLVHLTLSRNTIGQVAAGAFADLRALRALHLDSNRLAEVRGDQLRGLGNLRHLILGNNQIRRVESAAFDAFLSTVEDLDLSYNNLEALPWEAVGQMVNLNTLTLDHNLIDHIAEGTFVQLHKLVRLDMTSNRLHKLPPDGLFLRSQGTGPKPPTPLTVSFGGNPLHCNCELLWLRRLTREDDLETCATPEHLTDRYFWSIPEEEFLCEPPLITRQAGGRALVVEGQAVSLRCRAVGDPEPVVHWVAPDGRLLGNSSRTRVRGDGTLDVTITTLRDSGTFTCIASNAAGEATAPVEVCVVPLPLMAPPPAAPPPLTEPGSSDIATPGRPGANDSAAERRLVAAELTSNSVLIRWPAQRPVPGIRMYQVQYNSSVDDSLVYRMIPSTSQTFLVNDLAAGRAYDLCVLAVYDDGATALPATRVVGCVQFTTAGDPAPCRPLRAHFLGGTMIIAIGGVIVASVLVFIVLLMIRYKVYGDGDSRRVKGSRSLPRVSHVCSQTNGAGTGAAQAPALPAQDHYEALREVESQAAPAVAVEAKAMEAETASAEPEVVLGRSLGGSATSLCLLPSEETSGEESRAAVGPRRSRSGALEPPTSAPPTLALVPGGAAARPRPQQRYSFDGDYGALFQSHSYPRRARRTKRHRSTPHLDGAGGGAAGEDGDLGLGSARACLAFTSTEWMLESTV
Chain of UniProt Q13422 (Q13422 whole entry, looked up): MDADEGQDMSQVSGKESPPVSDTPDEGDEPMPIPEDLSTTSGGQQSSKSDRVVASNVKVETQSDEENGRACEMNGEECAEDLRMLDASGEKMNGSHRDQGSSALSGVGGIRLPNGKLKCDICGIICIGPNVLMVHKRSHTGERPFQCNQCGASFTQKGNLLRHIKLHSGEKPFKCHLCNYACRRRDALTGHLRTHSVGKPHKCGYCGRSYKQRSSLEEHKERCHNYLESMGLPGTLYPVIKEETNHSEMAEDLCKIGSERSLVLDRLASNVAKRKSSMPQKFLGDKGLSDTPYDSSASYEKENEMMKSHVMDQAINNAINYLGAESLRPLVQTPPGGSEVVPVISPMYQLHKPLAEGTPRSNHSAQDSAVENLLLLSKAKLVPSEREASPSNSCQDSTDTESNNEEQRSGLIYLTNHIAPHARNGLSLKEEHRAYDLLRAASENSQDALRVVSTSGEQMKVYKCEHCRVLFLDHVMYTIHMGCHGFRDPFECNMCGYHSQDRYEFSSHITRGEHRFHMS
Chain of UniProt Q6NUT3 (Q6NUT3 whole entry, looked up): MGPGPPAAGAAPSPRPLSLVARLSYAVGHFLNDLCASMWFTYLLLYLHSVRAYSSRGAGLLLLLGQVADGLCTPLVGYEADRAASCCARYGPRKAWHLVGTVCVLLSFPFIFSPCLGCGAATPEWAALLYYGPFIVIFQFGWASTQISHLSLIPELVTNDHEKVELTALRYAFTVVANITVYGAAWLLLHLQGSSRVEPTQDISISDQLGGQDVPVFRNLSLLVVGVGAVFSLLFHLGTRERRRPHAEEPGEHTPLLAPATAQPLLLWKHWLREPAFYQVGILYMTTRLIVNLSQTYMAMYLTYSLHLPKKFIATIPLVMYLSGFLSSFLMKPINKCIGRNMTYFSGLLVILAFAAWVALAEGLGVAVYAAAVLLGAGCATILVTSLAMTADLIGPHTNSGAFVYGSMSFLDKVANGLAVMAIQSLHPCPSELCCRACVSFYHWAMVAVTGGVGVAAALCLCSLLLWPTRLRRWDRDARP

Target	log2 fold change (erlotinib)	log2 fold change [1]	log2 fold change [2]	log2 fold change [3]	log2 fold change [4]	log2 fold change [5]	log2 fold change [6]	log2 fold change [7]	log2 fold change [8]	log2 fold change [9]	log2 fold change (IRAK-1-4 Inhibitor I)	log2 fold change (ibrutinib)	log2 fold change [10]	log2 fold change (ralimetinib)	log2 fold change [11]	log2 fold change [12]	log2 fold change [13]	log2 fold change (pinometostat)	log2 fold change [14]	log2 fold change [15]
MFSD8 (UniProt Q8NHS3)	0.047	-0.018	-0.012	-0.089	0.009	0.166	0	-0.054	-0.033	-0.091	0.062	0.13	0.036	0.19	0.067	-0.446 (active)	0.08	0.101	0.124	
LRFN1 (UniProt Q9P244)	0.059		-0.028	0		0.004	-0.038		-0.1	0.052	0.105	-0.018		-0.009	0.073	0.107	0.061	0.029	0.008	
KIF21A (UniProt H0YI78)	0.077			-0.137			0.1							0.366		-0.158	0.012			
LDLRAP1 (UniProt Q5SW96)	-0.017			0.252		0.199	-0.118				0.013	-0.177		-0.032		-0.541 (active)	0.028	0.318		
MFAP3 (UniProt P55082)		0.202	-0.021		0.029	-0.106		-0.142	-0.088	0.064		-0.027	-0.067		-0.165				-0.111	
MGRN1 isoform 2 (UniProt O60291)	0.016	0.079		0	-0.544 (active)	0.004	-0.095	0.073	0.008	0.227	0.062	-0.003	0.116	-0.015		-0.225	0.114	0.041	-0.098	
ING5 (UniProt Q8WYH8)	0.273			-0.119					0.003	0.286	0.101					-0.395		0.097	0.03	
IGFBP3 isoform 2 (UniProt P17936)		-0.18	-0.094		0.049			-0.172	0.032	-0.057	0.115		0.097		0.196			-0.004	-0.095	
IKZF1 isoform 2 (UniProt Q13422)	0.017			-0.006		0.046	0.047		-0.38 (active)	-0.016		0.252		0.152		0.031	0.159		0.418 (active)	-0.041
MFSD12 isoform 3 (UniProt Q6NUT3)	0.062	-0.062		0.077	-0.035			0.024	-0.088	-0.099			-0.002			-0.474 (active)			-0.066	
LMNA isoform 2 (UniProt P02545)									-0.022	0.146									-0.128	
JAK3 (UniProt P52333)	-0.178		0.062	-0.013		0.021	-0.207		0.059	-0.024	-0.01	-0.052		-0.184	-0.045	0.072	-0.043	-0.082	-0.089	0.009
ITPRID2 (UniProt P28290)	0.022		-0.133	-0.268			-0.213				0.004			-0.025	0.238	-0.686 (active)	0.063	0.03		
